Reference: PubChem BioAssay (Tox21)
Inconclusive results are not listed. Activity calls are given as the source filed them. Calls come from the whole dose curve; as a rule, active = well fitted cell-killing curve with a large enough effect in the repeat runs; inconclusive = weak or mixed curves, or effect the other way; inactive = flat fitted curve, though single readings scatter.

Test: Nuclear factor erythroid 2-related factor 2/antioxidant responsive element (Nrf2/ARE) small molecule agonists: qHTS cell viability counter screen in human keratinocytes (AID 1919968); note: nearly all actives have a fitted effect of over 55% in size
Details: KeratinoSens HaCaT ARE cells viability, CellTiter-Fluor, 24 h; series mostly up to 92.4 µM; activity change, negative = cytotoxicity: at the top concentration
Description: U.S. Tox21 Program National Center for Advancing Translational Sciences [NCATS] Division of Preclinical Innovation [DPI] U.S. Environmental Protection Agency [EPA] National Institutes of Environmental Health Sciences [NIEHS] National Toxicology Program [NTP] U.S. Food and Drug Administration [FDA] Tox21 Assay Overview: Oxidative stress has been implicated in the pathogenesis of a variety of diseases ranging from cancer to neurodegeneration. The antioxidant response element (ARE) signaling pathway plays an important role in the amelioration of oxidative stress. The KeratinoSens (Givaudan, Switzerland) is an in vitro test method which quantifies luciferase induction as a measure of activation of Keap1-Nrf2-antioxidationt/electrophile response element (ARE) dependant pathway in HaCaT human keratinocytes stably transfected with a selectable plasmid. The KeratinoSens assay is a cell-based assay with a reporter cell line to detect potential skin sensitizers by their ability to induce the Nrf2/ARE-response. The activation of the report gene under culture conditions can be detected by ONE-Glo Luciferase Assay System (Promega, Madison, WI). This cell line has been used to screen the Tox21 10K compound library to identify agonists that induce oxidative stress. The cytotoxicity of the Tox21 compound library against the KS-ARE cell line was tested in parallel by measuring the cell viability using CellTiter- Fluor assay system (Promega, Madison, WI) in the same wells.
Tox21 Assay Protocol Summary: HaCaT derived cell line KeratinoSens were dispensed at 1,500 cells/5uL/well in 1536-well white wall/solid bottom plates using a Multidrop Combi (ThermoFisher Scientific, Waltham, MA) dispenser. After the assay plates were incubated at 37 C/5% CO2 for 5 h, 23 nL of compounds dissolved in DMSO, positive controls or DMSO only was transferred to the assay plate by a pintool workstation (Kalypsys, San Diego, CA). The plates were incubated at 37 C/5% CO2 for 23 h, followed by addition of 1uL/well of CellTiter-Fluor reagent into the assay plates using a Flying Reagent Dispenser (Aurora Discovery, San Diego, CA) for cell viability readout that measures cytotoxicity. After 1 h incubation at 37 C/5% CO2 the fluorescence intensity was measured using a ViewLux (PerkinElmer, Shelton, CT) plate reader.
% is set by controls: 0 for no effect and ±100 for the full control effect; potency is the fitted concentration of half-maximal effect.

Row | SMILES | activity change, negative = cytotoxicity | Potency
1 | CC(=O)Nc1ccc(C)c(Cl)c1 | 5.81% (inactive) | 
2 | NC1[C@H]2CN(c3nc4c(cc3F)c(=O)c(C(=O)O)cn4-c3ccc(F)cc3F)C[C@@H]12 (stereo not given in full) | 1.14% [at 42.5 µM] (inactive) | 
3 | CC1(C)C(=O)C(C)(C)C1=O | -6.49% (inactive) | 
4 | O=C(O)c1cccc(-c2noc(-c3ccccc3F)n2)c1 | 3.55% [at 42.5 µM] (inactive) | 
5 | C=C(C)C(=O)OCC[N+](C)(C)C | 3.43% (inactive) | 
6 | O=C(Oc1ccccc1C(=O)O)c1ccccc1O | 0.527% [at 42.5 µM] (inactive) | 
7 | CCOc1cc(OCC)c(C(=O)CCC(=O)O)cc1OCC | 3.88% [at 42.5 µM] (inactive) | 
8 | CCCCc1nc(Cl)c(CO)n1Cc1ccc(-c2ccccc2-c2nn[nH]n2)cc1 | -18.9% [at 42.5 µM] (inactive) | 
9 | C/C(=N\[Si](C)(C)C)O[Si](C)(C)C | -2.39% (inactive) | 
10 | CC(=O)[C@H]1CC[C@H]2[C@@H]3C=CC4=CC(=O)CC[C@@]4(C)[C@@H]3CC[C@]12C | -0.272% [at 42.5 µM] (inactive) | 
11 | CCOC(=O)Oc1ccc(CCNC(=O)[C@H](CCSC)NC(C)=O)cc1OC(=O)OCC | -1.6% [at 42.5 µM] (inactive) | 
12 | CC(C)c1ccc(C(=O)N=C(N)N)cc1S(C)(=O)=O | 1.56% [at 42.5 µM] (inactive) | 
13 | Cc1ccccc1C(=O)O | 3.64% (inactive) | 
14 | Cc1cccc(Nc2ccncc2S(=O)(=O)NC(=O)NC(C)C)c1 | 0.473% [at 42.5 µM] (inactive) | 
15 | OCCN(CCO)c1ccccc1 | -3.85% (inactive) | 
16 | OC[C@@H](O)[C@H](O)[C@@H](O)[C@@H](O)CO | 1.57% (inactive) | 
17 | Cc1ccnc2ccccc12 | 12.8% (inactive) | 
18 | O=C(OCCN1CCOCC1)c1cccnc1Nc1cccc(C(F)(F)F)c1 | 6.31% [at 42.5 µM] (inactive) | 
19 | COc1cc(-c2ccc(N=C=O)c(OC)c2)ccc1N=C=O | 0.0884% [at 42.5 µM] (inactive) | 
20 | Cc1ccc(N)nc1 | -1.74% (inactive) | 

Row | SMILES | activity change, negative = cytotoxicity | Potency
21 | CCOC(=O)c1ncn2c1CN(C)C(=O)c1cc(F)ccc1-2 | -4.25% [at 42.5 µM] (inactive) | 
22 | c1ccc([C@H]2CN3CCSC3=N2)cc1 | 2.53% [at 42.5 µM] (inactive) | 
23 | N#Cc1ccc(CC(=O)c2cccc(C(F)(F)F)c2)cc1 | 5.18% (inactive) | 
24 | CCCCCCC(O)CO (stereo not given) | -1.21% (inactive) | 
25 | C/C=C(\C)C(=O)OCCC(C)CCC=C(C)C (stereo not given) | 5.54% (inactive) | 
26 | C[C@@]12C(=O)OC(=O)[C@]1(C)C1CCC2O1 |  | 16.8 µM (active)
27 | CC(C)=CCC1C(=O)N(c2ccccc2)N(c2ccccc2)C1=O | -6.69% [at 42.5 µM] (inactive) | 
28 | c1ccc(CCCc2ccccn2)cc1 | 0.0132% (inactive) | 
29 | CCN(CC)CCOc1ccc(Cc2ccccc2)cc1 | -16.6% [at 42.5 µM] (inactive) | 
30 | O=C(O)CC(C(=O)O)S(=O)(=O)O (stereo not given) | -5.32% (inactive) | 
31 | CC(C)Nc1cccnc1N1CCN(C(=O)c2cc3cc(NS(C)(=O)=O)ccc3[nH]2)CC1 | -0.216% [at 42.5 µM] (inactive) | 
32 | Cc1c(C)c2c(c(C)c1O)CC[C@@](C)(CCC[C@H](C)CCC[C@H](C)CCCC(C)C)O2 | 0.323% (inactive) | 
33 | C=CC(C)(C)O | -3.97% (inactive) | 
34 | CC(C=O)Cc1ccc(C(C)C)cc1 (stereo not given) | 3.34% (inactive) | 
35 | O=C(O)c1snc(Cl)c1Cl | 4.06% (inactive) | 
36 | CCCCCCCC(=O)OCC | 4.52% (inactive) | 
37 | CC(C)(C)c1cc(CCC(=O)NCCCCCCNC(=O)CCc2cc(C(C)(C)C)c(O)c(C(C)(C)C)c2)cc(C(C)(C)C)c1O | -4.38% (inactive) | 
38 | CCCOC(=O)c1ccc(O)cc1 | 1.55% (inactive) | 
39 | CC1=C(C)C(=O)C(CCCCC#CCCCC#CCO)=C(C)C1=O | 1.32% [at 42.5 µM] (inactive) | 
40 | CCCc1ncc(C(=O)O)s1 | -7.4% [at 42.5 µM] (inactive) | 
